Potency and outcome data for eight molecules are collected here from PubChem BioAssay (Tox21).

A short description of assay [1]: qHTS assay to identify small molecule antagonists of the estrogen receptor alpha (ER-alpha) signaling pathway using the BG1 cell line in the presence of 0.1 nM 17-beta-estradiol - cell viability counter screen (AID 1259241). Note: nearly all actives have a fitted effect of over 40% in size. An outline of the steps: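 Cytotoxicity counter-screen: live-cell protease activity measured by fluorescence (30 min reagent step) in the same wells. Cells were VM7Luc4E2 with endogenous ER-alpha and ERE-driven luciferase, treated 22 hr at 37C alongside 0.1 nM 17beta-estradiol final.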

Assay [2] is described as follows: qHTS assay to identify small molecule antagonists of the androgen receptor (AR) signaling pathway using the MDA cell line in the presence of 0.5 nM R1881 - cell viability counter screen (AID 1259242). Note: nearly all actives have a fitted effect of over 45% in size. Put shortly:
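qHTS format. MDA-kb2 (MMTV-luc, AR/GR responsive) + cpd + 0.5 nM R1881 final, 16 hr 37C/0% CO2 → CellTiter-Fluor 30 min → fluorescence intensity.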

The target in assay [3] is Androgen receptor (Homo sapiens) (UniProt P10275). The assay is described as follows: qHTS assay to identify small molecule antagonists of the androgen receptor (AR) signaling pathway using the MDA cell line in the presence of 0.5 nM R1881 (AID 1259243). Note: nearly all actives have a fitted effect of over 50% in size. An outline of the steps: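 Antagonist mode quantitative HTS in MDA-kb2 MMTV-luciferase cells, agonist R1881 at 0.5 nM final, 16 hr exposure at 37C and 0% CO2, luminescent detection.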
Chain of Androgen receptor (Homo sapiens) (P10275 whole entry, looked up): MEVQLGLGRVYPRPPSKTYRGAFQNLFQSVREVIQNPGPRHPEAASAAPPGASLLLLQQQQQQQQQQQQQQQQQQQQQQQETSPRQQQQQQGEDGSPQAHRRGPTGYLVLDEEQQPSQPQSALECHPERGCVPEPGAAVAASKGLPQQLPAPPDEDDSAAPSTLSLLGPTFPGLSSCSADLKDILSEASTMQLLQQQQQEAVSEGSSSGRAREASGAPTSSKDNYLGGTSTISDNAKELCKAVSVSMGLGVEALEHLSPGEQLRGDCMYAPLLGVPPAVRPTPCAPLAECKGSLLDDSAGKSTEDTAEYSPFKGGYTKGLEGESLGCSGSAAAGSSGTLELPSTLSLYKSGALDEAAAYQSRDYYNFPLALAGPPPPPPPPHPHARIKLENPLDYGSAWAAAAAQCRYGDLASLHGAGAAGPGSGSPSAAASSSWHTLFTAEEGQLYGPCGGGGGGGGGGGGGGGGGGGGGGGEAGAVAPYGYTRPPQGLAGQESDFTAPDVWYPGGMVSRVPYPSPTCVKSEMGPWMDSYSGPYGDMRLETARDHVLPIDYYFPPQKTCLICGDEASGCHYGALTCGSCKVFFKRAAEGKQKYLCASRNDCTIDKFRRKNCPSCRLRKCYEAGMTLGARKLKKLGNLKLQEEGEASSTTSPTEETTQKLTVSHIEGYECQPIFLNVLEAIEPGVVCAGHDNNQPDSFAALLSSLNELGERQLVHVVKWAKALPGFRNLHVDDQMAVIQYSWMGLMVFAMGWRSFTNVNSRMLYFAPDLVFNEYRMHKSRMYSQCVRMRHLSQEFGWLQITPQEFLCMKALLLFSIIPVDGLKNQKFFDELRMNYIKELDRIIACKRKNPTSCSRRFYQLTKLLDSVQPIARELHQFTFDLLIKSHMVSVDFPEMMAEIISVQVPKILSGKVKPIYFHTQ

Assay [4] deals with Estrogen receptor (Homo sapiens) (UniProt P03372). As to the kind of experiment: qHTS assay to identify small molecule antagonists of the estrogen receptor alpha (ER-alpha) signaling pathway using the BG1 cell line in the presence of 0.1 nM 17-beta-estradiol (AID 1259244). Note: nearly all actives have a fitted effect of over 50% in size. An outline of the steps: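 Reporter is a stably transfected luciferase under four estrogen responsive elements in VM7Luc4E2 cells expressing native full-length ER-alpha; inhibition of 0.1 nM (final) 17beta-estradiol-driven signal over 22 h is read by luminescence.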
Chain of Estrogen receptor (Homo sapiens) (P03372 whole entry, looked up): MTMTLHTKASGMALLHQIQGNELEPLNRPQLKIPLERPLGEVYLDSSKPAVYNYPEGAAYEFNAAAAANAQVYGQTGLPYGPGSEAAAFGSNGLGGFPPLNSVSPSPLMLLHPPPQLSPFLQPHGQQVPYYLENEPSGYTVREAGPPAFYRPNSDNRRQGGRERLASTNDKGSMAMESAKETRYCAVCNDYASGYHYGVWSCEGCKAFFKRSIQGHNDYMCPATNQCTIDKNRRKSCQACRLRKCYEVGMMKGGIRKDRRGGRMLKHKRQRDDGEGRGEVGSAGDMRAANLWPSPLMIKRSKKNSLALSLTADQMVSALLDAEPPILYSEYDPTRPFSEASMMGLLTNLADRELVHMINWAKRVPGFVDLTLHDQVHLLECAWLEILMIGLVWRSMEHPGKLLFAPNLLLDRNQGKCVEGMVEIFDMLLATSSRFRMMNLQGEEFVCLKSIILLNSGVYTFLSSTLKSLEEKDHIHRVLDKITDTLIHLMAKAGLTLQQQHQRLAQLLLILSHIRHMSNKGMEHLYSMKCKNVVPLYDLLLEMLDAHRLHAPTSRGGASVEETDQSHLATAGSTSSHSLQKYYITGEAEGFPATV

Assay [5] can be described thus: qHTS assay to identify small molecule HDAC inhibitors (AID 1259364). Note: potency is the fitted concentration of half-maximal effect.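 Note: wild-type HCT-116 cells with endogenous class I/II HDAC activity; nearly all actives have a fitted effect of over 45% in size.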 An outline of the steps:
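Quantitative high-throughput format: overnight-seeded HCT-116 cells got compounds for 2 hr at 37C; HDAC-Glo I/II reagent added, 30 min RT, luminescence measured.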

Assay [6] is described as follows: qHTS assay to identify small molecule HDAC inhibitors - cell viability counter screen (AID 1259365). Note: series mostly up to about 92 µM; nearly all actives have a fitted effect of over 50% in size. An outline of the steps:
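CellTiter-Glo luminescence (30 min, room temperature) reported viability after a 2 h compound exposure at 37 C. Cells: wild-type HCT-116, 1,500 per well, seeded the night before.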

Assay [7] in a line: qHTS assay to identify small molecule agonists of the sonic hedgehog signaling (Shh) pathway - cell viability counter screen (AID 1259366). Note: nearly all actives have a fitted effect of over 50% in size. Note: potency is the fitted concentration of half-maximal effect. An outline of the steps: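 Cytotoxicity counter screen: CellTiter-Fluor reagent added after 23 h compound exposure, then 1 h at 37C and fluorescence read. Cells were 3T3 Gli1-Luc, seeded 2,000 per well and dosed 4 h post-plating.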
The nature of assay [8]: qHTS assay to identify small molecule antagonists of the sonic hedgehog signaling (Shh) pathway - cell viability counter screen (AID 1259367). Note: nearly all actives have a fitted effect of over 55% in size. Note: potency is the fitted concentration of half-maximal effect. An outline of the steps: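 Viability was read by CellTiter-Fluor fluorescence in the same wells, reagent added 23 hr into compound treatment and incubated 1 hr at 37C. The 3T3 Gli1-Luc reporter cells (2,000/well) received conditioned medium after compound and ran 24 hr.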

Assay [9] is described as follows: qHTS assay to identify small molecule agonists of the sonic hedgehog signaling (Shh) pathway (AID 1259368; calls by dose curve;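 note: NIH/3T3-derived 3T3Gli1-Luc cells carrying a stable Gli1-driven firefly luciferase reporter; series mostly up to about 92 µM; nearly all actives have a fitted effect of over 15% in size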). An outline of the steps: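 Quantitative high-throughput format using a Gli1-driven firefly luciferase reporter line derived from NIH/3T3 cells. After a 24 hr compound treatment at 37 C and 5% CO2, luminescence reported Gli1 response element activity.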
A short description of assay [10]: qHTS assay to identify small molecule antagonists of the sonic hedgehog signaling (Shh) pathway (AID 1259369; calls by dose curve; note: nearly all actives have a fitted effect of over 45% in size). Put shortly: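 Stable Gli1-Luc reporter NIH/3T3 clone; quantitative HTS in stimulated mode with conditioned medium. Luminescence measured after 24hr compound treatment at 37 C.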
Assay [11] concerns the target Estrogen receptor beta (Homo sapiens) (UniProt Q92731). The assay is described as follows: qHTS assay to identify small molecule agonists of the estrogen receptor beta (ER-beta) signaling pathway (AID 1259377; active = well fitted activation curve with a large enough effect in the signal ratio in the repeat runs, not every such curve was filed as active; the % refers to the signal ratio). Put shortly:
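Ratiometric beta-lactamase FRET read-out came after 2 h substrate loading at room temperature. It followed 16 h compound treatment at 37C of GripTite HEK293T cells carrying a UAS-bla reporter, plated in 2% charcoal-stripped FBS medium.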

Assay [12] can be described thus: qHTS assay to identify small molecule agonists of the androgen receptor (AR) signaling pathway in the presence of an antagonist - cell viability counter screen (AID 1259379). Note: nearly all actives have a fitted effect of over 25% in size. Note: potency is the fitted concentration of half-maximal effect. An outline of the steps: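 Nilutamide-containing (3.0uM final) MDA-kb2 cultures, 3,000 cells/well, were treated with compounds across 15 concentrations. After 16 hr at 37C with no CO2, cell viability was determined by CellTiter-Fluor fluorescence in the luciferase assay wells.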

Assay [13] in a line: qHTS assay to identify small molecule agonists of the estrogen receptor beta (ER-beta) signaling pathway - cell viability counter screen (AID 1259380). Note: nearly all actives have a fitted effect of over 30% in size. An outline of the steps:
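Steps: plate ER-beta-UAS-bla HEK293T cells, rest 6 hr; add compounds in DMSO; incubate 16 hr at 37C, 5% CO2; add FRET substrate 2 hr; add CellTiter-Glo, wait 30 min at room temperature; read luminescence.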

A short description of assay [14]: qHTS assay to identify small molecule antagonists of the estrogen receptor beta (ER-beta) signaling pathway - cell viability counter screen (AID 1259382).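 Note: HEK293T cells carrying ER-beta-UAS-bla reporter stimulated with estradiol; series mostly up to about 92 µM; nearly all actives have a fitted effect of over 55% in size.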 Put shortly:
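Viability is scored by CellTiter-Glo luminescence (30 min, room temperature) in ER-beta-UAS-bla HEK293T wells already read for reporter fluorescence. Compound exposure lasts 16 hr at 37C alongside 1nM 17-beta-estradiol in charcoal-stripped serum medium.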

The target in assay [15] is Estrogen receptor (Homo sapiens) (UniProt P03372). As to the kind of experiment: qHTS assay to identify small molecule agonists of the estrogen receptor alpha (ER-alpha) signaling pathway in the presence of an antagonist (AID 1259383; calls by dose curve; note: nearly all actives have a fitted effect of over 15% in size; note: potency is the fitted concentration of half-maximal effect; for activation: top concentration of the series differs between compounds). Put shortly:
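Readout was ERE-driven luciferase luminescence in VM7Luc4E2 cells, which express full-length ER-alpha endogenously. Compounds were tested at 15 concentrations for 22hr alongside 10.0nM ICI-182,780 (final concentration).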

In assay [16] the target is Thyrotropin receptor (Homo sapiens) (UniProt P16473). As to the kind of experiment: qHTS assay to identify small molecule antagonists of the thyroid stimulating hormone receptor (TSHR) signaling pathway (AID 1259385; calls by dose curve; note: nearly all actives have a fitted effect of over 20% in size). Put shortly: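 Antagonist mode: compound-treated TSHR-expressing HEK293 cells were stimulated with 1.5 ng/mL TSH (final) in presence of Ro20-1724 for 30 min at RT. HTRF cAMP detection after 1 h; each compound tested at 15 concentrations, triplicate.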
Chain of Thyrotropin receptor (Homo sapiens) (P16473 whole entry, looked up): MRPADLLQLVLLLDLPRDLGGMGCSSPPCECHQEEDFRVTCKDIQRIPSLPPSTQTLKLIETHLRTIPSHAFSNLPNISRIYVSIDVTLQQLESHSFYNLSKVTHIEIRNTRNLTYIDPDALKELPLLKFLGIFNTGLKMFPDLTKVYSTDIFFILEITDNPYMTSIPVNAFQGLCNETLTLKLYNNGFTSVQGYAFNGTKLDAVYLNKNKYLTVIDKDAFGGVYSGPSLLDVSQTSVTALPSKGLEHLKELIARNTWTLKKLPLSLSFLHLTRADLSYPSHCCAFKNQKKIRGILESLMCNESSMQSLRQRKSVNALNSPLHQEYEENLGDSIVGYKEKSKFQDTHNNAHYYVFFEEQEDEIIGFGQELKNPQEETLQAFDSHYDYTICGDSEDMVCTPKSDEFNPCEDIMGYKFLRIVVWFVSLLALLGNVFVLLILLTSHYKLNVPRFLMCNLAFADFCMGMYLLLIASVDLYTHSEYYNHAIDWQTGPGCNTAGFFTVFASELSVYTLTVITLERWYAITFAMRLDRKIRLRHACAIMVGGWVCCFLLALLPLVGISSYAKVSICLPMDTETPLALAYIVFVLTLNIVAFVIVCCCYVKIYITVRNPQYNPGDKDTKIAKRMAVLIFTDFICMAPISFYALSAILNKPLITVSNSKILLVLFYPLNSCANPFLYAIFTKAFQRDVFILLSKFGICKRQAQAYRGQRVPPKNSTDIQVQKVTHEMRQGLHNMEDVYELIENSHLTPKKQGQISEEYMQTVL

Assay [17] is described as follows: qHTS assay to identify small molecule agonists of the estrogen receptor alpha (ER-alpha) signaling pathway in the presence of an antagonist - cell viability counter screen (AID 1259386).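 Note: series mostly up to about 92 µM; cells exposed to compounds for 22 h at 37 °C before the viability read; nearly all actives have a fitted effect of over 30% in size.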 Put shortly:
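In this counter screen, compound effects on VM7Luc4E2 viability were tested in the presence of the antagonist ICI-182,780 at 10.0nM final. Compounds were dosed at 15 concentrations, exposure lasted 22hr, and the CellTiter-Fluor signal was read.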

Assay [18] concerns the target Estrogen receptor beta (Homo sapiens) (UniProt Q92731). As to the kind of experiment: qHTS assay to identify small molecule antagonists of the estrogen receptor beta (ER-beta) signaling pathway (AID 1259378; active = well fitted inhibition curve with a large enough effect in the signal ratio in the repeat runs, not every such curve was filed as active; the % refers to the signal ratio). Put shortly: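 Antagonist mode: compounds added to beta-lactamase reporter HEK293T ER-beta-UAS cells stimulated with E2 (1nM final), 16 hr at 37C. LiveBLAzer B/G FRET substrate, 2 hours room temperature, fluorescence read-out.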

Assay [19] in a line: qHTS assay to identify small molecule agonists or antagonists of the thyroid stimulating hormone receptor (TSHR) signaling pathway - wild type cell line counter screen (AID 1259384; calls by dose curve). Put shortly:
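Counter screen in untransfected Hek293: compounds (15-point titration, triplicate) plus phosphodiesterase inhibitor Ro20-1724 added after 18 h plating; 30 min RT. Intracellular cAMP via competitive d2/cryptate immunoassay, 1 h incubation.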

The nature of assay [20]: qHTS assay to identify small molecule phospholipidosis (PLD) inducers (AID 1259344; active = well fitted curve in the direction sought with a large enough effect; an effect the other way counts as inactive or inconclusive). An outline of the steps:
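Phospholipid accumulation was scored by imaging: fixed, Hoechst-counterstained HepG2 cells stained with LipidTOX Red after 24 h compound exposure at 37 C. Read-outs were pit count and pit intensity per well or per cell, with amiodarone and DMSO controls.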

Several values for one entry are separate records, joined by “and”; a condition that tells them apart may be missing. Identical values can stand only once. Inconclusive results are not listed. Some structures have more than one record in an assay (separate samples or runs), and their calls can disagree. Activity calls are given as the source filed them. Unless noted, calls come from the whole dose curve; as a rule, active = well fitted curve in the direction sought with a large enough effect in the repeat runs; inconclusive = weak or mixed curves; inactive = no such curve, though single readings can be large; an effect the other way counts as inactive or inconclusive.

Chain of Estrogen receptor beta (Homo sapiens) (Q92731 whole entry, looked up): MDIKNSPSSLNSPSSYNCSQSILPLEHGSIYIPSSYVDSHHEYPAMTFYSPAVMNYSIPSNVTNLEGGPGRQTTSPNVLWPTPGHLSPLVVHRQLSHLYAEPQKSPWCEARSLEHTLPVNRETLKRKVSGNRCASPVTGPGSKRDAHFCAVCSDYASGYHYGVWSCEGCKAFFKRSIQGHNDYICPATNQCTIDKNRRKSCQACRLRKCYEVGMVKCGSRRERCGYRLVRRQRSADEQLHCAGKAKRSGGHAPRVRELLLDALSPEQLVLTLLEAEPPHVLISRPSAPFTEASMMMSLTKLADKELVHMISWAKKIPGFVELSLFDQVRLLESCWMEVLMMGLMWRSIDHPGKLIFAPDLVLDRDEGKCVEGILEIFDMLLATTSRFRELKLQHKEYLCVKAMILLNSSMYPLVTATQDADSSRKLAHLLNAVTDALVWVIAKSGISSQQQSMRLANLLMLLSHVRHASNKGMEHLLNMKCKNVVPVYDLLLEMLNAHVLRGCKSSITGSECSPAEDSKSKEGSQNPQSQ

As to `O=[N+]([O-])c1ccccc1C(F)(F)F`, the Potency entry in assay [1], in [2], in [3], in assay [4], in assay [5] and in assay [6] was “inactive” throughout. For the same molecule, the Potency result in [7], in [8], in assay [9], in [10], in assay [11] and in assay [12] was “inactive” each time. Also, the Potency entry in assay [13], in [14], in [16] and in assay [17] was “inactive” each time. Also, in assay [15], the Potency was 59.8 µM (active) and inactive.

As to `COc1c2ccoc2cc2oc(=O)ccc12`, the Potency result in assay [1], in assay [2], in assay [4], in assay [5], in assay [6] and in [7] was “inactive” throughout. Further, the Potency entry in assay [8], in assay [9], in assay [10], in [11], in assay [18] and in [12] was “inactive” each time. Besides, the Potency entry in assay [13], in assay [14], in assay [15], in assay [19], in [16] and in assay [17] was “inactive” in each case.

Consider `OC[C@H]1O[C@@H](Oc2ccc(O)cc2)[C@H](O)[C@@H](O)[C@@H]1O`, for which the Potency entry in assay [1], in assay [2], in assay [4], in assay [5], in assay [6] and in assay [7] was “inactive” throughout. Further, the Potency entry in assay [8], in assay [9], in assay [10], in [12], in [13] and in [14] was “inactive” throughout. The Potency result in assay [15], in assay [19], in [16] and in [17] was “inactive” throughout. In addition, the result in assay [20] was inactive.

In the case of `O=C1CCCCCCCCCCC1`, the Potency result in [1], in assay [2], in [4], in assay [5], in assay [6] and in assay [7] was “inactive” in each case. Besides, the Potency result in assay [8], in [9], in assay [10], in assay [11], in [12] and in assay [13] was “inactive” in each case. The Potency entry in [14], in assay [15], in assay [19], in assay [16] and in [17] was “inactive” each time.

With `CC(=O)C(C)C`, the Potency result in assay [1], in [2], in assay [4], in assay [5], in assay [6] and in [7] was “inactive” throughout. For the same molecule, the Potency result in assay [8], in [9], in assay [10], in [11], in [12] and in assay [13] was “inactive” in each case. Besides, the Potency result in assay [14], in [15] and in assay [17] was “inactive” in each case.

As for `CC/C=C(\C(=O)N[C@@H]1C(=O)N2C(C(=O)OCOC(=O)C(C)(C)C)=C(COC(N)=O)CS[C@H]12)c1csc(N)n1`, the Potency result in [1], in [2], in assay [4], in assay [5], in assay [6] and in assay [7] was “inactive” in each case. The Potency result in assay [8], in [9], in assay [10], in [11], in [18] and in assay [12] was “inactive” each time. Moreover, the Potency entry in assay [13], in assay [14], in assay [15], in assay [19], in assay [16] and in [17] was “inactive” throughout. Moreover, the result in assay [20] was inactive.

As to `O=c1c(O)c(-c2ccc(O)c(O)c2)oc2cc(O)cc(O)c12`, the Potency entry in assay [1], in assay [2], in [4], in assay [6], in assay [9] and in assay [10] was “inactive” in each case. The Potency result in [13], in assay [14], in [19], in [16] and in assay [17] was “inactive” in each case. The result in assay [20] was inactive. For the same molecule, the Potency was 27.3 µM (active) and 24.5 µM (active) and 11.9 µM (active) in assay [5]; 30.9 µM (active) in [7]; 48.6 µM (active) and inactive in assay [8]; 48.6 µM (active) and inactive in assay [12]; 24.4 µM (active) and inactive in assay [15].

Take `CCOC(=O)c1ccc(O)cc1`: the Potency entry in assay [1], in assay [2], in assay [4], in [5], in [6] and in assay [7] was “inactive” throughout. Further, the Potency result in [8], in assay [9], in assay [10], in [18], in assay [12] and in [13] was “inactive” in each case. For the same molecule, the Potency result in [14], in assay [15], in [19], in [16] and in [17] was “inactive” in each case. For the same molecule, the molecule was classed as inactive in [20].
